Test results taken from ChEMBL document CHEMBL1157539, “Thousands of chemical starting points for antimalarial lead identification” (Nature, 2010).

Legend:
Assay type in all cases: functional
[1] = tested on: Plasmodium falciparum; experiment: GSK_TCMDC: Inhibition of Plasmodium falciparum 3D7 in whole red blood cells, using parasite LDH activity as an index of growth. Test compounds present at 2uM
[2] = tested on: Plasmodium falciparum; experiment: GSK_TCMDC: Inhibition of Plasmodium falciparum Dd2 in whole red blood cells, using parasite LDH activity as an index of growth. Test compounds present at 2uM
[3] = tested on: HepG2; experiment: GSK_TCMDC: Percent inhibition of human HepG2 cell line. Test compounds present at 10uM.

Compound | Inhibition [1] [%] | Inhibition [2] [%] | Inhibition [3] [%]
O=C(Nc1cccc(-c2ccc(-c3nc4cc(C(F)(F)F)ccc4[nH]3)s2)c1)c1ccncc1 | 99 | 46 | 79
CCCCC(N)COc1cccc2c(-c3ccncc3)c(-c3cccc(NC(=O)Nc4ccccc4)c3)nn12 (stereo not given) | 100 | 82 | 13
FC(F)(F)c1cccc(C=NNc2nc3ccccc3[nH]2)c1 | 100 | 99 | 1
Cc1ccc(Nc2nc(C)cc(Nc3cccc(C#N)c3)n2)cc1 | 100 | 96 | 14
Cc1ccc(-n2c(=O)c3cccnc3n2CC(=O)Nc2cccc(C)c2C)cc1 | 96 | 20 | 9
COc1ccc2nc3cc(Cl)ccc3c(NCc3ccccc3)c2c1.Cl | 100 | 50 | 8
CCOC(=O)c1ccc(NC(=O)N[C@H]2CCN(CCCCCNC(=O)/C=C/c3ccc(Cl)c(Cl)c3)C2)cc1 | 98 | 1 | 21
CCCNC[C@@H](O)[C@H](Cc1ccccc1)NC(=O)c1cc2c3c(c1)c(CC)cn3CCS(=O)(=O)N2C | 97 | 98 | 0
CCc1nnc2sc(-c3cccc(NC(=O)c4ccc(C)c([N+](=O)[O-])c4)c3)nn12 | 82 | 46 | 10
Clc1ccc(Nc2nc(Nc3ccc(Cl)c(Cl)c3)nc(Sc3nc4ccccc4[nH]3)n2)cc1Cl | 99 | 100 | 10
Cc1cc(-c2ccc(NC(=O)c3coc4ccc(N5CC(C)N(C)C(C)C5)cc34)cc2C)cc(C)n1.Cl (stereo not given) | 94 | 62 | 13
O=C(/C=C/c1ccc(Cl)cc1Cl)NCCCCCN1CCC(c2c[nH]c3ccccc23)CC1 | 99 | 9 | 95
COc1ccc(C(C)Nc2nc(N)c3cc(OC)c(OC)cc3n2)cc1.Cl (stereo not given) | 100 | 28 | 23
COc1cc(Cc2cnc(N)nc2N)ccc1OCc1cccc(Oc2ccccc2)c1 | 84 | 21 | 18
CC(C)N1CCN(C(CN2CCN(CCCOc3ccccc3-c3ccccc3)CC2)c2ccc(F)cc2)CC1.Cl (stereo not given) | 100 | 96 | 98
Cc1cc(NC2CCN(CC3CCCCC3)C2)nc(Nc2ccc(Cl)cc2)n1 (stereo not given) | 98 | 83 | 26
COc1ccc2nccc([C@@H](O)CN3CCC(NC(=O)c4cc5c(F)cc(F)cc5[nH]4)CC3)c2c1.CS(=O)(=O)O | 100 | 98 | 33
O=[N+]([O-])c1ccccc1/C=N/Nc1ccnc2ccc(C(F)(F)F)cc12 | 100 | 36 | 6
Cc1cc(=O)c2cc(Oc3ccc(OC(F)(F)F)cc3)ccc2[nH]1 | 86 | 71 | 20
COc1cc(C)cc(CN2CCC(Cc3ccccc3)CC2)c1O | 97 | 94 | 35
N#Cc1c(N2CCCCCC2)nc(N)c2c(N)nc3c(c12)CC(=O)N3c1ccc(F)cc1 | 97 | 91 | 0
Cc1cc(N2CCCC2)nc(Nc2ccc(NC(=O)c3ccc(Br)o3)cc2)n1 | 99 | 57 | 17
C=C(NC(=O)C1CCCCC1)C(=O)OC | 93 | 3 | 15
CCOC(=O)C(CO)NC(=O)c1ccc([N+](=O)[O-])o1 (stereo not given) | 96 | 2 | 0
CCCn1c(O)nnc1SCC(=O)Nc1cc(C(F)(F)F)ccc1Cl | 96 | 94 | 0
CCN(CCNC(=O)Cn1c(C)cc2cc([N+](=O)[O-])ccc21)c1cccc(C)c1 | 97 | 95 | 0
CN(C)CCNc1ncnc2c1[nH]c1ccc(Br)cc12 | 100 | 7 | 2
CCCNCc1ccc(-c2ccc(CN(Cc3cnc(C)cn3)C(=O)c3nn(-c4ccccc4)nc3C)cc2)nc1.O=C(O)C(F)(F)F | 99 | 49 | 22
O=C(CCNc1ccnc(NCC2CCCCC2)n1)Nc1ccccc1.O=C(O)C(F)(F)F | 95 | 48 | 55
Cc1nnc2c(NC(=O)NC3CCCC3)cc3cc(-c4ccc(CN(C)C)cc4)ccc3n12 | 100 | 37 | 100
